Results reported in PubChem BioAssay (Tox21).
Records with an inconclusive call do not appear. Where a call stands in place of a potency, no number is given. Active and inactive are the calls of the source. Calls follow the shape of the dose curve; as a rule, active = well fitted activation curve with a large enough effect in the repeat runs; inconclusive = weak or mixed curves; inactive = flat fitted curve, though single readings scatter.

Experiment: A CellTox Green Cytotoxicity Assay to monitor cytotoxicity in HepG2 cells - 32 hour (AID 1224883); also: nearly all actives have a fitted effect of over 50% in size
Settings: CellTox Green fluorescence; series mostly up to 76.8 µM
Source text: National Center for Advancing Translational Sciences [NCATS]
NIH Chemical Genomics Center [NCGC]
U.S. Environmental Protection Agency [EPA]
National Institutes of Environmental Health Sciences [NIEHS]
National Toxicology Program [NTP]
Cell-based models are critical for drug discovery. Determining the natural cytotoxic effects resulting from test compounds is an essential research activity. A CellTox Green Cytotoxicity Assay to monitor cytotoxicity in real time of continues cell culture during 40 hours of the compound treatment was used to screen Tox21 10K library compounds in HepG2 cells. CellTox Green Cytotoxicity Assay is a nonlytic, homogeneous, biofluorescent method to measure cytotoxicity in cell culture after experimental manipulation. The assay system uses a proprietary asymmetric cyanine dye that is excluded from viable cells but preferentially stains the dead cell's DNA. […] Viable cells produce no appreciable increases in fluorescence. Therefore, the fluorescence signal produced by the binding interaction with dead cell DNA is proportional to cytotoxicity.
The mixture of HepG2 cell suspension and reagents were dispensed at 600cells/6 ul/well in 1536-well tissue culture treated black solid bottom plates using a Multidrop dispenser. After the assay plates were incubated at a 37 C/5% CO2 incubator for 5 hours, 23 nL of compounds dissolved in DMSO, positive and negative controls was transferred to the assay plate by a pintool work station. The plates were incubated at 37 C for 40 hours. The fluorescence intensity were measured at 0h, 8h, 16h, 24h, 32h and 40h time points using ViewLux plate reader during compound treatment.
With `CC(=O)Nc1cc([As](=O)(O)O)ccc1O` the Potency was “inactive”.
With `[Cl][Sn]([Cl])([Cl])[Cl]` the Potency was “inactive”.
With `COC(=O)C(C)Oc1ccc(Oc2ccc(Cl)cc2Cl)cc1` (stereo not given) the Potency was “inactive”.
In the case of `COc1cccc(C(=O)NN(C(=O)c2cc(C)cc(C)c2)C(C)(C)C)c1C`, the Potency is reported as “inactive”.
With `CNNC` the Potency was “inactive”.
With `Cc1nnc2n1-c1sc(CCC(=O)N3CCOCC3)cc1C(c1ccccc1Cl)=NC2` the Potency was “inactive”.
For `Cc1ccccc1CO[C@@H]1C[C@@]2(C(C)C)CC[C@]1(C)O2`, the Potency was “inactive”.
In the case of `CNC(=O)Oc1ccc(N(C)C)c(C)c1`, the Potency is reported as “inactive”.
For `Cc1cc(C)nc(Nc2ccccc2)n1`, the Potency was “inactive”.
In the case of `CCS(=O)(=O)C(C)(C)S(=O)(=O)CC`, the Potency is reported as “inactive”.
In the case of `CC(C=O)Cc1ccc2c(c1)OCO2` (stereo not given), the Potency is reported as “inactive”.
With `N#Cc1ccncc1` the Potency was “inactive”.
In the case of `CSc1ccc(C(=O)C(C)(C)N2CCOCC2)cc1`, the Potency is reported as “inactive”.
For `O=c1oc2ccccc2c(O)c1C1CCCc2ccccc21` (stereo not given), the Potency was “inactive”.
For `CCC/C(=N\OCC)C1=C(O)CC(CC(C)SCC)CC1=O` (stereo not given), the Potency was “inactive”.
In the case of `CNCC(=O)c1ccc(O)c(O)c1`, the Potency is reported as “inactive”.
In the case of `O=C1OC(=O)C2C1C1(Cl)C(Cl)=C(Cl)C2(Cl)C1(Cl)Cl` (stereo not given), the Potency is reported as “inactive”.
With `CN1C[C@@H](NS(=O)(=O)N(C)C)C[C@@H]2c3cccc4c3c(cn4C)C[C@H]21` the Potency was “inactive”.
With `O=C(CCN1CC1)OCC(CO)(COC(=O)CCN1CC1)COC(=O)CCN1CC1` the Potency was “inactive”.
In the case of `COC(=O)c1ccccc1S(=O)(=O)NC(=O)Nc1nc(C)cc(C)n1`, the Potency is reported as “inactive”.
With `CC(C1CC1)C(O)(Cn1cncn1)c1ccc(Cl)cc1` (stereo not given) the Potency was “inactive”.
In the case of `N#CC(O)c1ccccc1` (stereo not given), the Potency is reported as “inactive”.
For `CCCSC(=O)Cl`, the Potency was “inactive”.
For `C#C[C@]1(O)C=C[C@H]2[C@@H]3CCC4=CC(=O)CC[C@@H]4[C@H]3CC[C@@]21CC`, the Potency was “inactive”.
With `Cc1ncc(CNC(=O)N(CCCl)N=O)c(N)n1` the Potency was “inactive”.
With `CNC(=O)Oc1c(C(C)(C)C)cc(C)cc1C(C)(C)C` the Potency was “inactive”.
In the case of `CCNc1nc(NC(C)C)nc(OC)n1`, the Potency is reported as “inactive”.
With `CCSC(=O)N(CC)C1CCCCC1` the Potency was “inactive”.
In the case of `Fc1cc(Br)ccc1CBr`, the Potency is reported as “inactive”.
With `O=C(Cc1ccccc1)OCc1ccccc1` the Potency was “inactive”.
With `C[N+](C)=CCl` the Potency was “inactive”.
In the case of `OCCSCSCCO`, the Potency is reported as “inactive”.
In the case of `COc1ncc(F)c2nc(S(=O)(=O)Nc3c(F)cccc3F)nn12`, the Potency is reported as “inactive”.
In the case of `CSc1nc(N=[N+]=[N-])nc(NC(C)C)n1`, the Potency is reported as “inactive”.
For `CC(=O)[C@H]1CC[C@H]2[C@@H]3CC[C@H]4C[C@H](O)CC[C@]4(C)[C@H]3C(=O)C[C@]12C`, the Potency was “inactive”.
With `O=NN1CCN(N=O)CC1` the Potency was “inactive”.
In the case of `CCOC(=O)NC(=S)Nc1ccccc1NC(=S)NC(=O)OCC`, the Potency is reported as “inactive”.
For `Cc1nc(N)nc(N)n1`, the Potency was “inactive”.
For `O=[N+]([O-])c1cccc2cccnc12`, the Potency was “inactive”.
With `COc1cc(OC)nc(Oc2cccc(Oc3nc(OC)cc(OC)n3)c2C(=O)O)n1` the Potency was “inactive”.
